# Assay results taken from PubChem BioAssay (NCI).
# The panel holds about 79,000 compounds, 15% with a hit somewhere; the sample as a whole holds those more often. The source made the active and inactive calls. No stated cut-off is given here; in the data, active means growth inhibition above about 70%; inactive means the rest.
# Assay: NCI Yeast Anticancer Drug Screen. Data for the rad50 strain (AID 155);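 further: 0% = growth of vehicle-only cultures of the same strain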
# Settings: S. cerevisiae rad50 strain growth inhibition; at 100.0 µM; active compounds read high
# Procedure, shortened: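 Genetically altered yeast (DNA repair pathway); compound treatment; growth inhibition vs vehicle ctrl.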
row,SMILES,growth inhibition
1,C[N+](C)([O-])CCCNc1c2ccccc2nc2cccc([N+](=O)[O-])c12,95% (active)
2,O=C(c1cc(=O)c2ccc(O)cc2o1)c1ccc(Cl)cc1Cl,93% (active)
3,CCCNC(=O)OCc1c(COC(=O)NCCC)c(-c2ccc(Cl)c(Cl)c2)n2c1CCC2,50% (inactive)
4,O=C(Cc1ccccc1)NN1C(=O)C(Cl)C1c1cc(Br)cc(Br)c1O (stereo unspecified),84% (active)
5,CCOC(=O)C(Cc1c2ccccc2cc2ccccc12)(NC(C)=O)C(=O)OCC,-2% (inactive)
6,O=[N+]([O-])/C=C/c1cc2ccc3ccccc3c2[nH]1,82% (active)
7,Fc1ccc(Nc2ccc3ccccc3c2)cc1,89% (active)
8,O=S1(=O)CCC2=CC(C(F)(F)F)=CC(C(F)(F)F)=CN21,98% (active)
9,O=C(Cc1ccccc1)NNc1nc(NNC(=O)c2ccncc2)nc(Nc2ccc([N+](=O)[O-])cc2)n1,21% (inactive)
10,CCCCS/C(=C(/C#N)C(N)=O)c1cc2c([nH]1)CCCC2,48% (inactive)
11,O=C(O)c1ccccc1C(=O)OC1CCc2ccccc2C1 (stereo unspecified),39% (inactive)
12,CCOC(=O)/C(=C\c1cccc(C)c1)C(C)=O,98% (active)
13,NC(=S)N/N=C1\c2ccccc2CCC1CCC1(O)CCc2ccccc2C1=O (stereo unspecified),78% (active)
14,Cc1cccc2c(Cl)c3cccc(C)c3nc12,62% (inactive)
15,CC(C)OC(=O)NNc1c(Cl)cc(Cl)cc1Cl,13% (inactive)
16,Nc1ccc2c(c1)C(=O)c1c(F)cccc1-2,98% (active)
17,N#CSCC1COc2ccccc2O1 (stereo unspecified),98% (active)
18,Cc1ccc(S(=O)(=O)NC(=O)C2C(=O)CC3(CCCCC3)CC2=O)cc1,35% (inactive)
19,CC1=NN(C(=O)c2ccccc2O)C(=O)/C1=C/c1ccco1,95% (active)

# Assay: NCI Yeast Anticancer Drug Screen. Data for the mec2-1 strain (AID 157)
# Settings: S. cerevisiae mec2-1 strain, at 1.2 µM, active compounds read high
# Procedure, shortened: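 Yeast mec2-1 mutant treated with compound. Readout: growth inhibition vs vehicle controls.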
row,SMILES,growth inhibition
1,CC(CN(C)C)C(=O)/C=C/c1ccc(Cl)c(Cl)c1 (stereo unspecified),4% (inactive)
2,CCCCCCNCCCNc1c2cc(OC)ccc2nc2cccc([N+](=O)[O-])c12,-1% (inactive)
3,NC(=S)N1N=C2c3ccccc3CC[C@H]2[C@@H]1c1ccc(Cl)cc1,-17% (inactive)
4,C/C(=N/NC(=S)Nc1ccccc1C)c1ccccn1,-3% (inactive)
5,O=C1/C(=C/c2ccc(Cl)c(Cl)c2)CNC/C1=C\c1ccc(Cl)c(Cl)c1,25% (inactive)
6,CC(C)OP(=O)(OC(C)C)C(=NCCO)NNc1ccc([N+](=O)[O-])cc1,-23% (inactive)
7,N#CCC(=O)N/N=C(\c1ccccc1)C(c1ccccc1)C1(O)C(=O)Nc2c(Cl)ccc(Cl)c21 (stereo unspecified),3% (inactive)
8,CC(C)(CN1CCCCC1)C(=O)CC(SCCS(=O)(=O)O)c1ccccc1 (stereo unspecified),-1% (inactive)
9,COC1=CCC23C(=O)C=CC(=O)C2(C1)C(=O)c1ccccc1C3=O (stereo unspecified),8% (inactive)
10,CCCCN(CCCC)c1ccc(N=Nc2ccc(S(=O)(=O)O)cc2)cc1,32% (inactive)
11,c1ccc2nc3c(nc2c1)sc1ccccc13,4% (inactive)
12,O=C1c2ccccc2-c2ccc(N=Cc3ccccc3)cc21,-4% (inactive)
13,CNC(=S)N/N=C(/C)CCC/C(C)=N/NC(=S)NC,27% (inactive)
14,Nc1ccc(/C=C/c2ccc3cccnc3c2)cc1,-2% (inactive)
15,COc1ccc2c3c1OC(C)C31CC(=O)CCC1CC2 (stereo unspecified),-4% (inactive)
16,CCOC(=O)Nc1ccc(C)c(NC(=O)OCC)c1,4% (inactive)
17,CCN(CC)CCNc1ccc2nc(C)n3c4ccc(OC)cc4c(=O)c1c23,32% (inactive)
18,C[N+](C)([O-])CCCNc1c2ccccc2nc2cccc([N+](=O)[O-])c12,3% (inactive)
19,O=C(c1cc(=O)c2ccc(O)cc2o1)c1ccc(Cl)cc1Cl,-27% (inactive)
20,CCCNC(=O)OCc1c(COC(=O)NCCC)c(-c2ccc(Cl)c(Cl)c2)n2c1CCC2,-47% (inactive)
21,O=C(Cc1ccccc1)NN1C(=O)C(Cl)C1c1cc(Br)cc(Br)c1O (stereo unspecified),-3% (inactive)
22,CCOC(=O)C(Cc1c2ccccc2cc2ccccc12)(NC(C)=O)C(=O)OCC,0% (inactive)
23,O=[N+]([O-])/C=C/c1cc2ccc3ccccc3c2[nH]1,20% (inactive)
24,Fc1ccc(Nc2ccc3ccccc3c2)cc1,-1% (inactive)
25,O=S1(=O)CCC2=CC(C(F)(F)F)=CC(C(F)(F)F)=CN21,52% (inactive)
26,O=C(Cc1ccccc1)NNc1nc(NNC(=O)c2ccncc2)nc(Nc2ccc([N+](=O)[O-])cc2)n1,3% (inactive)
27,CCCCS/C(=C(/C#N)C(N)=O)c1cc2c([nH]1)CCCC2,-8% (inactive)
